Measurements reported in PubChem BioAssay (EPA / NIEHS).
The source made the active and inactive calls. The calls were made as follows: active = hit-call score of the fitted dose curve at least 0.9, where 1 is the maximum; inactive = score below 0.9.

Columns and labels:
[1] = ATG_ISRE_CIS: Attagene CIS-FACTORIAL HepG2 Assay for human Interferon Regulatory Factor 1 (IRF1) binding to an Interferon-Stimulated Response Element (ISRE) (AID 2282948); conditions: HepG2 ISRE cis-reporter (Attagene), mRNA transcription readout; actives raise or lower the signal
Procedure, shortened: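 Signal reflects induction or loss of ISRE-linked reporter mRNA in transiently transfected HepG2 cells after a 24 h treatment, detected by fluorescent RT-PCR fragments on capillary electrophoresis and normalised to DMSO.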

[2] = ATG_M_32_CIS: Attagene CIS-FACTORIAL HepG2 Assay for M32 Transcription Factor (Internal Marker) (AID 2282949); conditions: HepG2 Attagene cis-factorial M32 reporter, mRNA; actives raise or lower the signal;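 also: background control marker of the multiplexed CIS panel rather than a real target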
Procedure, shortened: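 Transient MRTU transfection of HepG2; 24 h compound treatment; TriZol RNA, oligo(dT) RT, reporter PCR, 6-FAM primer extension, HpaI cut, CE. Gain/loss of signal vs DMSO.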

[3] = ATG_M_06_CIS: Attagene CIS-FACTORIAL HepG2 Assay for M06 Transcription Factor (Internal Marker) (AID 2282950); conditions: HepG2 Attagene CIS-FACTORIAL M06 internal marker reporter; actives raise or lower the signal
Procedure, shortened: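 HepG2 cells transiently transfected with cis-regulated multiple reporter transcription units were exposed to chemical for 24 h; reporter mRNA was quantified by RT-PCR, 6-FAM primer labelling, HpaI digestion and capillary electrophoresis, fitted bidirectionally against DMSO.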

[4] = biological target: Hypoxia-inducible factor 1-alpha (Homo sapiens) (UniProt Q16665); experiment: ATG_HIF1a_CIS: Attagene CIS-FACTORIAL HepG2 Assay for human Hypoxia Inducible Factor 1 (HIF1A) (AID 2282951); conditions: HepG2 Attagene cis-factorial HIF1a reporter transcription; actives raise or lower the signal
Procedure, shortened: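 Dosed 24 h, transfected HepG2 cells yielded total RNA whose reporter transcripts were RT-PCR-amplified and sized by capillary electrophoresis using fluorescent labelling; DMSO defined baseline, with gain and loss of signal both fitted.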

[5] = biological target: Hepatocyte nuclear factor 6 (Homo sapiens) (UniProt Q9UBC0); experiment: ATG_HNF6_CIS: Attagene CIS-FACTORIAL HepG2 Assay for human Hepatocyte Nuclear Factor 6 (HNF6) (AID 2282952); conditions: HepG2 Attagene cis-factorial HNF6 reporter transcription; actives raise or lower the signal
Procedure, shortened: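 Endogenous factor activity read in transiently transfected HepG2 via promoter-regulated reporter transcripts. RNA harvested 24 h post-dosing, reverse-transcribed, PCR-amplified, FAM-labelled, HpaI-digested and resolved by capillary electrophoresis; fitted in both directions against DMSO.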

[6] = biological target: Heat shock factor protein 1 (Homo sapiens) (UniProt Q00613); experiment: ATG_HSE_CIS: Attagene CIS-FACTORIAL HepG2 Assay for human Heat Shock Transcription Factor 1 (HSE) (AID 2282953); conditions: HepG2 HSE cis-reporter, Attagene RNA transcription; actives raise or lower the signal
Procedure, shortened: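 HepG2 cells transiently transfected with multiple reporter transcription units under cis-regulatory promoter control, measuring endogenous transcription factor activity. After 24 h chemical exposure, reporter mRNA quantified by RT-PCR, fluorescent labelling, HpaI digestion and capillary electrophoresis; bidirectional fit versus DMSO.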

[7] = ATG_MRE_CIS: Attagene CIS-FACTORIAL HepG2 Assay for human Metal Responsive Element (MRE) (AID 2282954); conditions: HepG2 MRE cis-reporter transcription, Attagene multiplex; actives raise or lower the signal
Procedure, shortened: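 Multiplexed cis-reporter assay in human HepG2 liver cells, 24 h incubation with test chemical. Reporter transcripts measured by RT-PCR and capillary electrophoresis; values from bidirectional curve fitting versus DMSO.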

[8] = ATG_PBREM_CIS: Attagene CIS-FACTORIAL HepG2 Assay for human Phenobarbital-responsive Enhancer Module (PBREM) (AID 2282955); conditions: HepG2 PBREM cis-reporter, Attagene multiplexed transcription; actives raise or lower the signal
Procedure, shortened: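 Transfected liver-derived HepG2 cells exposed 24 h; PBREM reporter transcript quantified via RT-PCR and capillary electrophoresis, with activity in either direction referenced to DMSO.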

[9] = biological target: Paired box protein Pax-6 (Homo sapiens) (UniProt P26367); experiment: ATG_Pax6_CIS: Attagene CIS-FACTORIAL HepG2 Assay for human Paired Box 6 (PAX6) (AID 2282956); conditions: HepG2 CIS-FACTORIAL PAX6 reporter transcription, RNA readout; actives raise or lower the signal
Procedure, shortened: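 Values derive from bidirectional curve fitting of reporter mRNA signal relative to DMSO. HepG2 cells bearing transfected cis-regulated MRTUs were exposed for 24 h; transcripts were read by RT-PCR and capillary electrophoresis.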

[10] = ATG_PXRE_CIS: Attagene CIS-FACTORIAL HepG2 Assay for human Pregnane X Receptor Element (PXRE) (AID 2282957); conditions: HepG2 Attagene CIS-FACTORIAL PXRE reporter, mRNA; actives raise or lower the signal
Procedure, shortened: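 Reporter transcripts under endogenous PXR-responsive cis-regulation quantified from total RNA of transfected HepG2 cells 24 h post-dosing, via RT-PCR with fluorescent primer extension and capillary electrophoresis. Gain or loss of signal fitted against DMSO baseline.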

[11] = ATG_PPRE_CIS: Attagene CIS-FACTORIAL HepG2 Assay for human Peroxisome Proliferator-activated Response Element (PPRE) (AID 2282958); conditions: HepG2 PPRE cis-element reporter, Attagene transcription factor profiling; actives raise or lower the signal
Procedure, shortened: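 Measured endpoint: PPRE-controlled reporter mRNA, detected by RT-PCR and capillary electrophoresis fluorescence, from transiently transfected HepG2 cells 24 h after dosing. Curves fitted in both directions using DMSO baseline.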

[12] = ATG_RORE_CIS: Attagene CIS-FACTORIAL HepG2 Assay for human RAR-related Orphan Receptor Element (RORE) (AID 2282959); conditions: HepG2 Attagene cis-factorial RORE reporter, mRNA; actives raise or lower the signal
Procedure, shortened: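 Transiently transfected HepG2 reporter cells were treated 24 h. Reporter transcripts were detected by RT-PCR and capillary electrophoresis, with bidirectional fitting against DMSO.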

[13] = ATG_Sox_CIS: Attagene CIS-FACTORIAL HepG2 Assay for human SRY-box transcription factor (SOX) (AID 2282960); conditions: HepG2 Attagene cis-factorial SOX reporter, mRNA; actives raise or lower the signal
Procedure, shortened: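 Gain- or loss-of-signal endpoint, fitted bidirectionally with DMSO as negative control. Based on reporter mRNA from transfected HepG2 cells harvested 24 h post-treatment and quantified via RT-PCR and capillary electrophoresis.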

[14] = biological target: Transcription factor Sp1 (Homo sapiens) (UniProt P08047); experiment: ATG_Sp1_CIS: Attagene CIS-FACTORIAL HepG2 Assay for human Specificity Protein 1 (Sp1) (AID 2282961); conditions: HepG2 Sp1 cis-reporter transcription, actives raise or lower the signal
Procedure, shortened: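 Endpoint reflects endogenous Sp1 transcriptional activity, not an exogenous fusion protein: HepG2 cells with transfected cis-regulated reporters, 24 h dosing, RT-PCR/capillary electrophoresis mRNA read-out, DMSO-normalised bidirectional fit.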

[15] = ATG_SREBP_CIS: Attagene CIS-FACTORIAL HepG2 Assay for human Sterol Regulatory Element Binding (SREBP) (AID 2282962); conditions: HepG2 Attagene cis-factorial SREBP reporter, mRNA; actives raise or lower the signal
Procedure, shortened: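 Values derive from bidirectional curve fitting with DMSO as baseline. The underlying measurement is reporter mRNA from cis-element-regulated units in transiently transfected HepG2, quantified by RT-PCR and capillary electrophoresis after 24 h exposure.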

[16] = biological target: Signal transducer and activator of transcription 3 (Homo sapiens) (UniProt P40763); experiment: ATG_STAT3_CIS: Attagene CIS-FACTORIAL HepG2 Assay for human Signal Transducer and Activator of Transcription 3 (STAT3) (AID 2282963); conditions: HepG2, Attagene cis-factorial STAT3 reporter transcription; actives raise or lower the signal
Procedure, shortened: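 Cis-factorial format: endogenous transcription factors in HepG2 drive transfected reporter units. After 24 h treatment, reporter RNA was reverse-transcribed, amplified, FAM-labelled and HpaI-digested before CE analysis; activity scored in both directions against DMSO.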

[17] = ATG_TA_CIS: Attagene CIS-FACTORIAL HepG2 Assay for human TA Basal Promoter (AID 2282964); conditions: HepG2 Attagene CIS-factorial TA basal promoter reporter; actives raise or lower the signal
Procedure, shortened: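 HepG2 cells transiently transfected with multiplexed cis-promoter reporter units, dosed 24 h. Reporter mRNA measured by RT-PCR, 6-FAM labelling, HpaI digestion and capillary electrophoresis; bidirectional fit versus DMSO baseline, serving as background control.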

[18] = ATG_TCF_b_cat_CIS: Attagene CIS-FACTORIAL HepG2 Assay for human T-Cell-Factor with beta-catenin (TCF/b-cat) (AID 2282965); conditions: HepG2 TCF/beta-catenin cis-reporter transcription, actives raise or lower the signal
Procedure, shortened: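 Endogenous transcription factor activity is captured through cis-promoter reporter constructs transiently introduced into human HepG2 liver cells. Induced reporter mRNA is measured after 24 h and fitted bidirectionally relative to DMSO.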

[19] = ATG_TAL_CIS: Attagene CIS-FACTORIAL HepG2 Assay for human TAL Basal Promoter (AID 2282966); conditions: HepG2 Attagene cis-factorial TAL promoter reporter; actives raise or lower the signal;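 also: background control endpoint measuring basal TAL promoter reporter mRNA not a specific factor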
Procedure, shortened: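 Background-control endpoint: basal TAL promoter reporter transcripts in transiently transfected HepG2, measured 24 h after dosing. Read-out by RT-PCR with fluorescent primer extension and capillary electrophoresis; gain or loss of signal fitted relative to DMSO.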

[20] = ATG_TGFb_CIS: Attagene CIS-FACTORIAL HepG2 Assay for human Transforming Growth Factor (TGF) (AID 2282967); conditions: HepG2 Attagene CIS TGFb reporter, mRNA transcription; actives raise or lower the signal
Procedure, shortened: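 HepG2 cells transiently transfected with cis-promoter-driven multiplexed reporter units; 24 h compound exposure. Reporter mRNA measured by RT-PCR, 6-FAM labeling, HpaI digestion and capillary electrophoresis; bidirectional fit versus DMSO baseline.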

Measured: AC50

Sequence of Hypoxia-inducible factor 1-alpha (Homo sapiens) (Q16665 whole entry, looked up): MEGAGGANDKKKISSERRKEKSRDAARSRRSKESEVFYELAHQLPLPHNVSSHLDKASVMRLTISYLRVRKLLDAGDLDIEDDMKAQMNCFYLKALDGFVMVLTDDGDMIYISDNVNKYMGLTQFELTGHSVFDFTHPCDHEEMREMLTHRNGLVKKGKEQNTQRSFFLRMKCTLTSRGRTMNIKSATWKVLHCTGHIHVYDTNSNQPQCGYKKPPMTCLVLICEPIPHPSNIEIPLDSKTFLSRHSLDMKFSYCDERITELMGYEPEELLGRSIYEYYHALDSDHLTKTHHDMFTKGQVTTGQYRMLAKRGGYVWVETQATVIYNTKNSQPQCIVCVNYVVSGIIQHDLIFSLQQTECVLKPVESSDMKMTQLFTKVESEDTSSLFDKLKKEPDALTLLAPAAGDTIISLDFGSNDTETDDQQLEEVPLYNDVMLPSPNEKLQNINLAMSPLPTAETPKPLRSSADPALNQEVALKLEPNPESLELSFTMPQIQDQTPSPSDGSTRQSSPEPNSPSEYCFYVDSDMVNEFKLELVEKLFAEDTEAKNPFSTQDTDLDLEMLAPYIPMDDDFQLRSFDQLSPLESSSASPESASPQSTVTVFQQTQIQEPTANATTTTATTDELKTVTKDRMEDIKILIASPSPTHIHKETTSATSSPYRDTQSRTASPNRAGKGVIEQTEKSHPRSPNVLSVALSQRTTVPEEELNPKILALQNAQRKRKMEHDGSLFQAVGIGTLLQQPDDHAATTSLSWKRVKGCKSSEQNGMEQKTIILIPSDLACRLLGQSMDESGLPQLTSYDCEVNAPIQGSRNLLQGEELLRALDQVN
Sequence of Transcription factor Sp1 (Homo sapiens) (P08047 whole entry, looked up, the tested form may be a part): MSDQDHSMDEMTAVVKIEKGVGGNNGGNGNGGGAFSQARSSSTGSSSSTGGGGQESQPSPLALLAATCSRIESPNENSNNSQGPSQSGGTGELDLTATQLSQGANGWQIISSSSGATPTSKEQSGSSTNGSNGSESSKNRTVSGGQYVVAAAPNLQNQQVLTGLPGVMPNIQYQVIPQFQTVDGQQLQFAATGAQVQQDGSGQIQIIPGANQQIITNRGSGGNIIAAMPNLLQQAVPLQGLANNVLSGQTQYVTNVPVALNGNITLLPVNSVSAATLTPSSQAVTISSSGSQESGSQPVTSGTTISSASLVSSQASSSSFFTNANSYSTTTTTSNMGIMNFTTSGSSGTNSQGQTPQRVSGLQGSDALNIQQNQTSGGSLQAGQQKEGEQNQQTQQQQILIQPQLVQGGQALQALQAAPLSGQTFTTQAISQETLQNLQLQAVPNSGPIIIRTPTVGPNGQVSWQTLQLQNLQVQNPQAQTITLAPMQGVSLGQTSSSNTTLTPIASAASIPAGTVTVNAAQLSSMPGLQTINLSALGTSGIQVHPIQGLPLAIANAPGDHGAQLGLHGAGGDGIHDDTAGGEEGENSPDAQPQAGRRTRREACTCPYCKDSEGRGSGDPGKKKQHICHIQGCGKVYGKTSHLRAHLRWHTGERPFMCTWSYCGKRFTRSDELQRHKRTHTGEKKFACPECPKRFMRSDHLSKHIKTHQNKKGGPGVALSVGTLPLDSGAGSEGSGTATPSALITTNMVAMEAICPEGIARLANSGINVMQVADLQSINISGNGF
Sequence of Heat shock factor protein 1 (Homo sapiens) (Q00613 whole entry, looked up): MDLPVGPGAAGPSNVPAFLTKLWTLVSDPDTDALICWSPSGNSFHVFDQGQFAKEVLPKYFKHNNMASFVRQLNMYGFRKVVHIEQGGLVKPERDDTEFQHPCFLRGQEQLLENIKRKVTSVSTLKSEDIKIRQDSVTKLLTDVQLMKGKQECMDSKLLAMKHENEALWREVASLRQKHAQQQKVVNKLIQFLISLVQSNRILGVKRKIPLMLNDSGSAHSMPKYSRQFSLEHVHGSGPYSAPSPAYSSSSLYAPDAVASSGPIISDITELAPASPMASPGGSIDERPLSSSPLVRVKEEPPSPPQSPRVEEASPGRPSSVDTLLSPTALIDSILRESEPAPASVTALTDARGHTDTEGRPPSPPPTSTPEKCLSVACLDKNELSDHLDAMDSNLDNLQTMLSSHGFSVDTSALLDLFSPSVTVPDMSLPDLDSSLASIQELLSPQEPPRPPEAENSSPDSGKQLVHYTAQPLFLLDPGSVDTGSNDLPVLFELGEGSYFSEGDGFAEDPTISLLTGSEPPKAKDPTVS
Sequence of Paired box protein Pax-6 (Homo sapiens) (P26367 whole entry, looked up): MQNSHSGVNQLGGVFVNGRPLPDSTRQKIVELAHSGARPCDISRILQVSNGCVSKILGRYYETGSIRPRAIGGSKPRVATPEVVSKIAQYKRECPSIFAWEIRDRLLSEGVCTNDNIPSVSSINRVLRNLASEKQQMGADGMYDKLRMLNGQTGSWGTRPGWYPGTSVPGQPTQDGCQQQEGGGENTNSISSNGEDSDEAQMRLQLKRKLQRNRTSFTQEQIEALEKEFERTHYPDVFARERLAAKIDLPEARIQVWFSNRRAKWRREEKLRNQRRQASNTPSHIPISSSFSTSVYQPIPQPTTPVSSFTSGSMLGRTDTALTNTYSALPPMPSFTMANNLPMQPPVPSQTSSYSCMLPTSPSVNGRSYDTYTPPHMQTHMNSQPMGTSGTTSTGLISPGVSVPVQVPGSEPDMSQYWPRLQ
Sequence of Signal transducer and activator of transcription 3 (Homo sapiens) (P40763 whole entry, looked up): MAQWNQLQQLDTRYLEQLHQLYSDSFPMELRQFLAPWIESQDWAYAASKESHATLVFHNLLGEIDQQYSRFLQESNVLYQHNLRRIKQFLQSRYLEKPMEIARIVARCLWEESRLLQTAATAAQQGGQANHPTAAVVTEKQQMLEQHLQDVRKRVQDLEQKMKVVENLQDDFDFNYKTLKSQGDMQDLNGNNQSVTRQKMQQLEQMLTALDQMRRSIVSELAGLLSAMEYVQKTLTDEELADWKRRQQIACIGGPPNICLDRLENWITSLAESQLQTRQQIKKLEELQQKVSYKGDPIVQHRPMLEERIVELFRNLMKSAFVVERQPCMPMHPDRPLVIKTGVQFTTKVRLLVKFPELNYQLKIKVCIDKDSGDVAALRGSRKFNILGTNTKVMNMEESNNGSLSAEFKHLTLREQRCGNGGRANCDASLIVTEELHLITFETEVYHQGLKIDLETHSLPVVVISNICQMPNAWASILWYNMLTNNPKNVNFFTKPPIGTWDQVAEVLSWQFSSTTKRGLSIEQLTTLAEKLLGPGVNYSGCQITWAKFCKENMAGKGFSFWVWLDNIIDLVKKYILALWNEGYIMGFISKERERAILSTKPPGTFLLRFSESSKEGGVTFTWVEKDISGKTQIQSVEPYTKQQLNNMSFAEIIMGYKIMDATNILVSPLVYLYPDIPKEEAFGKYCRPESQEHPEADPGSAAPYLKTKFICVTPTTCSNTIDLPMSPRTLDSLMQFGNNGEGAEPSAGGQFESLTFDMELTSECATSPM
Sequence of Hepatocyte nuclear factor 6 (Homo sapiens) (Q9UBC0 whole entry, looked up): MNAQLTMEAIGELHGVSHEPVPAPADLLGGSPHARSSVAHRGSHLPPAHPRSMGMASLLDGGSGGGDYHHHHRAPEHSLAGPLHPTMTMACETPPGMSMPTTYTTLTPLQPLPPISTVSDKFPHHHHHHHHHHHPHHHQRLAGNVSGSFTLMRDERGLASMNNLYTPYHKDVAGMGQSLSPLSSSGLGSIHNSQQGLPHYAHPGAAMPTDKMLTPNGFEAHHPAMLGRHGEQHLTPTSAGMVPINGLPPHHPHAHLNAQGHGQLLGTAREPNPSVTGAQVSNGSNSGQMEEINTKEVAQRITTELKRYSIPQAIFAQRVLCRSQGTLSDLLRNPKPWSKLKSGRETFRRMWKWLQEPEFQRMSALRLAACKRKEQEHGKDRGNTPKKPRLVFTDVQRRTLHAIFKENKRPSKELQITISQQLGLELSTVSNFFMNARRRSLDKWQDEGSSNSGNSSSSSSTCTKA

CCOP(=S)(OCC)OP(=S)(OCC)OCC
active: [4] 49.2 µM | [10] 1.11 µM
inactive: all other assays above

CCOC(=O)Cc1ccccc1
inactive: all assays above

CCCCN(CCCCO)N=O
active: [10] 35.3 µM
not listed: [20]
inactive: all other assays above

OC(c1ccc(Cl)cc1)(c1ccc(Cl)cc1)c1cccnc1
active: [10] 1.89 µM
inactive: all other assays above

O=C(NC(=O)c1c(F)cccc1F)Nc1cc(Cl)c(F)c(Cl)c1F
active: [10] 20.2 µM
not listed: [18] | [19]
inactive: all other assays above

OC(Cc1ccccc1Cl)(Cn1cncn1)C1(Cl)CC1 (stereo unspecified)
active: [7] 37.3 µM | [8] 19.8 µM | [10] 8.32 µM
not listed: [17]
inactive: all other assays above
